Measured values: PubChem BioAssay
The source made the active and inactive calls.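 Rule for the calls, unless noted: active = visually confirmed hit in the image check and inhibition above 20%; inconclusive = visually confirmed hit but inhibition not above 20%; inactive = no visual hit in the image check.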

What was measured:
[1] = inhibitors of TNFa-induced NFkB p65 translocation, primary screen, imaging, HUVEC, MLSMR starter and 10KST1 sets (AID 438;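 active = inhibition above 20% together with a positive visual image hit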;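 note: compound added about 3h40 before a 20 min TNFalpha stimulation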;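 for inhibition: signal is the nuclear over cytoplasmic p65 intensity ratio per well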); settings: HUVEC TNFa-induced p65 nuclear translocation; cell count: measured here: nuclei count (cytotoxicity indicator), at 2.08 µM; inhibition: at 2 µM, stronger effect = higher value, 0% TNFa-plus-vehicle, 100% no-TNFa wells
[2] = reduction of polyQ htt aggregates in cells – imaging, exon1htt(103Q)mCFP cells, high-content imaging, primary screen (AID 483;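 active = visual image review flags a hit and inhibition of aggregation exceeds 20%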;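 note: compound exposure lasted 3 days before fixation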;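 for nuclei count: percent of the per-plate median nuclei count of sample wells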); settings: exon1htt(103Q)mCFP cell line, aggregate imaging, at 2 µM; inhibition of aggregation: stronger effect = higher value; nuclei count: measured here: cell count, toxicity
[3] = endothelial E-selectin expression blockers – imaging, HUVEC, immunofluorescence, MLSMR starter and 10KST1 sets, primary screen (AID 487); settings: HUVEC TNFalpha-induced E-selectin immunofluorescence imaging, at 2 µM; inhibition: stronger effect = higher value; nuclei count: measured here: cell number, toxicity;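 for inhibition: signal is fraction of cell area covered by stained E-selectin grains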;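 for nuclei count: 100% = median nuclei count of all wells on the same plate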
[4] = target: Voltage-gated potassium channel subunit beta-2 (Rattus norvegicus) (UniProt P62483); experiment: inhibitors of rat Kvbeta2 reductase activity – biochemical, NADPH fluorescence, primary screen (AID 622;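 active = fluorescence slope higher than the sample average by over 3 SD, cut at about -0.22 in these data, passing the limit was not always enough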;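 note: slope of raw intensity against log time taken from 70 to 1610 s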); settings: recombinant KvBeta, 4-cyanobenzaldehyde reduction, at 10 µM, stronger effect = higher value
[5] = target: Voltage-gated potassium channel subunit beta-2 (Rattus norvegicus) (UniProt P62483); experiment: enhancers of rat Kvbeta2 NADPH turnover – biochemical, NADPH fluorescence, primary screen (AID 623;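 active = NADPH fluorescence slope more negative than the mean of all samples by about 3 SD, 99.7% confidence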;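 note: fluorescence intensity change per second fitted from 20 to 320 s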); settings: Recombinant KvBeta, NADPH fluorescence decrease slope, 10 min; at 10 µM; stronger effect = lower value
[6] = target: Alpha-2C adrenergic receptor (Homo sapiens) (UniProt P18825); experiment: compounds altering alpha2C-coupled GIRK flux – cell-based, HEK293 alpha2C/GIRK1/2, thallium flux, primary screen (AID 624;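 active = fluorescence slope after compound addition differing from the mean of all screened samples at 99.7% confidence, in either direction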;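 note: slope of fluorescence ratio to pre-addition baseline per second over 15 to 24 s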); settings: thallium flux BTC fluorescence, at 10 µM, actives lie on both sides
[7] = blockers of RIG-like receptor reporter activation – cell-based, Sendai virus stimulus, luciferase, 10K MLSCN set, TLR/RLR signaling modifier project, primary screen (AID 602276;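 active = inhibition at or above 50% at 10 µM; inactive = inhibition below 50%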;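 note: firefly luciferase from ISG56 promoter only with Renilla not read in this screen; 0% = Sendai virus plus DMSO and 100% = medium plus DMSO without virus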); settings: HEK293 RL24 IRF3 luciferase reporter, at 10 µM, stronger effect = higher value
[8] = TLR3 IRF3 reporter activation blockers – cell-based, poly I:C stimulus, luciferase, 10K MLSCN set, primary screen (AID 602277;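 active = inhibition of the reporter signal at or above 50%; inactive = inhibition below 50%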); settings: HEK293-TLR3 RL24 IRF3 luciferase reporter, at 10 µM, stronger effect = higher value

Sequence of Voltage-gated potassium channel subunit beta-2 (Rattus norvegicus) (P62483 whole entry, looked up): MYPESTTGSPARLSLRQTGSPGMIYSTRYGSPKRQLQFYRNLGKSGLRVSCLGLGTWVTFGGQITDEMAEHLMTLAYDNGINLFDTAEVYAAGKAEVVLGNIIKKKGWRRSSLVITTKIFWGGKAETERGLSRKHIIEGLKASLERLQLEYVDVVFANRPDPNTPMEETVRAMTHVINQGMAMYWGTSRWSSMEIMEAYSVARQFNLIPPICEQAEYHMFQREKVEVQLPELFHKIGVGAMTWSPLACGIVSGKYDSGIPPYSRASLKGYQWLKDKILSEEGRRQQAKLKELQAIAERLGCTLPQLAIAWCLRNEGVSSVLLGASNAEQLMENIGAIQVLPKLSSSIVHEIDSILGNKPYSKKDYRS
Sequence of Alpha-2C adrenergic receptor (Homo sapiens) (P18825 whole entry, looked up): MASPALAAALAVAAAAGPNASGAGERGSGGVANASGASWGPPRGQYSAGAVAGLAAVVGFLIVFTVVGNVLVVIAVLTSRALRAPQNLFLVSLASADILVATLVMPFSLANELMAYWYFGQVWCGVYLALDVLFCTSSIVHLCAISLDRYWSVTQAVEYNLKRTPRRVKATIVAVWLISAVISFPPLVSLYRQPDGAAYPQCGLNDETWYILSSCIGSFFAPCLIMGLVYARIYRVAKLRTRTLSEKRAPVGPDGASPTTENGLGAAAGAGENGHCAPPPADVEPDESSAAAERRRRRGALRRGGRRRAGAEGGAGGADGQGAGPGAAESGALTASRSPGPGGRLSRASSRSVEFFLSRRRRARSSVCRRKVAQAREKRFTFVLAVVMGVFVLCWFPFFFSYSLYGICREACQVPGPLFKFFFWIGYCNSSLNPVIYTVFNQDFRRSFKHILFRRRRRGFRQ

SMILES	cell count [1]	inhibition [1]	inhibition of aggregation [2]	nuclei count [2] [%]	inhibition [3]	nuclei count [3] [%]	fluorescence slope [4]	NADPH fluorescence slope [5]	slope [6]	inhibition [7]	inhibition [8]
COc1ccc(S(=O)(=O)NCC(c2cccnc2)N2CCN(c3ccc(F)cc3)CC2)cc1C (centres undefined)	234	-19.1% (inactive)	-4.9% (inactive)	56.8	19.6% (inactive)	87.7	-0.447 (inactive)	1.7e-05 (inactive)	0.00574 (inactive)	13.6% (inactive)	27.2% (inactive)
CC(=O)Nc1ccc(S(=O)(=O)NCC(C)NS(=O)(=O)c2ccc(NC(C)=O)cc2)cc1 (centres undefined)	572	-9.7% (inactive)	18.1% (inactive)	76	-204% (inactive)	95.1	-0.442 (inactive)	4.4e-05 (inactive)	0.0079 (inactive)	-11.9% (inactive)	-13.4% (inactive)
CNC(=O)CSc1nnc(-c2cc3c(C)nn(-c4ccccc4)c3s2)n1C	428	4.3% (inactive)	2.8% (inactive)	74.6	-35.6% (inactive)	118	-0.405 (inactive)	4.5e-05 (inactive)	0.00659 (inactive)	-6.24% (inactive)	-6.6% (inactive)
Nc1nc(NCc2ccco2)nn1-c1ccccc1	335	-14.2% (inactive)	-22.2% (inactive)	112	5.3% (inactive)	93.7	-0.402 (inactive)	-8.1e-05 (inactive)	0.00567 (inactive)	7.08% (inactive)	-10.7% (inactive)
O=C(Nc1ccncc1)C1CCCN(S(=O)(=O)c2cccc3cccnc23)C1 (centres undefined)	686	6.8% (inactive)	-328% (inactive)	4.8	-46% (inactive)	104	-0.548 (inactive)	-3.9e-05 (inactive)	0.00584 (inactive)	40.7% (inactive)	34.4% (inactive)
COc1ccc(Nc2nc(-c3sc(N)nc3C)cs2)cc1	661	-5.8% (inactive)	-10.7% (inactive)	116	-75.8% (inactive)	118	-0.376 (inactive)	-6.4e-05 (inactive)	0.0038 (inactive)	-13.1% (inactive)	-17.6% (inactive)
CCN1CCCC1CNC(=O)c1cc2c(=O)n(C)c3ccccc3c2n1C (centres undefined)	656	-5% (inactive)	-28.9% (inactive)	113	-41.6% (inactive)	114	-0.55 (inactive)	2.6e-06 (inactive)	0.00775 (inactive)	2.48% (inactive)	40.8% (inactive)
Cn1c(SCc2nnc3n2CCCCC3)nc2ccccc21	252	-15.3% (inactive)	-3.3% (inactive)	94.7	-94.2% (inactive)	127	-0.433 (inactive)	-2.7e-05 (inactive)	0.00588 (inactive)	14% (inactive)	20% (inactive)
CC1CCc2nn(CC(=O)NCc3ccc4c(c3)OCO4)cc2C1 (centres undefined)	673	-6.1% (inactive)	1.1% (inactive)	103	-80.8% (inactive)	124	-0.506 (inactive)	-2.4e-05 (inactive)	0.00628 (inactive)	7.66% (inactive)	18% (inactive)
COc1ccc(CN(C(=O)c2cccs2)c2nccs2)cc1OC	457	3.9% (inactive)	-1.2% (inactive)	112	-60.6% (inactive)	111	-0.458 (inactive)	-3e-05 (inactive)	0.00675 (inactive)	-2.48% (inactive)	21.6% (inactive)
Nc1nc2n(n1)C(c1c(F)cccc1Cl)CC(c1ccc(F)cc1)N2 (centres undefined)	868	3.5% (inactive)	-46.8% (inactive)	117	-37% (inactive)	110	-0.455 (inactive)	-1.9e-05 (inactive)	0.0048 (inactive)	-2.35% (inactive)	25.6% (inactive)
CCOc1ccccc1C(=O)Nc1nnc(CC)s1	537	-12% (inactive)	12.2% (inactive)	59.9	-6.2% (inactive)	88	-0.428 (inactive)	-2.5e-05 (inactive)	0.00564 (inactive)	-6.19% (inactive)	-13.4% (inactive)
CN1CCN(C2=C(Cl)C(=O)N(c3cccc(Cl)c3)C2=O)CC1	396	5.9% (inactive)	8.6% (inactive)	91.3	-1.1% (inactive)	97.4	-0.355 (inactive)	-3.9e-05 (inactive)	0.00541 (inactive)	5.11% (inactive)	13.1% (inactive)
COc1ccc(OC)c(NC(=O)CS(=O)(=O)Cc2nc(-c3ccccc3C)oc2C)c1	676	1.1% (inactive)	-17.4% (inactive)	97.7	-17.6% (inactive)	110	-0.587 (inactive)	-1.4e-06 (inactive)	0.00717 (inactive)	7.59% (inactive)	31.4% (inactive)
